Screening results deposited in PubChem by several laboratories.
Peg3 promoter: Peg3 promoter-driven luciferase inhibitors, primary screen, cell-based, HeLa, luciferase luminescence. HeLa PEG-Prom luciferase reporter, overnight. inhibition, % at 20 µM. hit rate 1.7% among 360,000;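 active means inhibition of at least 50% at 20 µM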
KKLEB cytotox: cytotoxicity in KKLEB CF airway cells, primary screen, cytotoxicity control for CF NF-kB inhibitor project, cell-based, uHTS, fluorescence assay plates | KKLEB CF airway cells viability, ATPlite luminescence, overnight; active compounds read low; cells stimulated with P. aeruginosa culture filtrate | hit rate 0.36% among 360,000 | activity change (cytotoxicity), % at 5 µM;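 active means corrected activity change at or below -50% at 5 µM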
CF NFkB block: inhibitors of PAF-induced NF-kB signaling, primary screen, cell-based, GFP fluorescence, uHTS. KKLEB NF-kB-GFP reporter, GFP fluorescence overnight. inhibition, % at 5 µM. hit rate 0.86% among 360,000;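 active means at least 50% inhibition at 5 µM, scaled per plate between neutral and stimulator controls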;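 further: PAF is a Pseudomonas aeruginosa culture filtrate used as stimulus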
HSP90 inh: HSP90 inhibitors, primary screen, cell lysate, luminescence. Heat shock protein HSP 90 (rabbit reticulocyte lysate; luciferase refolding). Rabbit reticulocyte lysate, luciferase refolding luminescence, 3 h. inhibition, % at 5.6 µM. hit rate 0.91% among 290,000;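 active means inhibition above the screen-wide mean plus 3 SD, computed separately per campaign, cut at about 16% in these data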;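 further: inhibitors lower the luminescence because luciferase stays unfolded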
Mdm2-MdmX inh: inhibitors of human Mdm2-MdmX association, primary screen, cell-based, luminescence, split luciferase, SaOS-2, uHTS | inhibition, % at 8 µM | hit rate 3% among 330,000 | Protein Mdm4 (Homo sapiens) + E3 ubiquitin-protein ligase Mdm2 (Homo sapiens), … | SaOS-2 split-luciferase Mdm2/MdmX complementation | AID 485346, 2010;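 active means inhibition of at least 50% at 8 µM in the primary screen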
LGR2 inh: inhibitors of bursicon-induced LGR2 CRE-luciferase signal, primary screen, cell-based, HEK293, CRE-luciferase reporter, bursicon stimulation; Drosophila bursicon receptor LGR2 (rickets); bursicon-stimulated, 4 h; inhibition, % at 9.99 µM; hit rate 0.35% among 380,000; AID 720647, 2013;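 active means drop in luminescence signal, shown as inhibition above about 50% in the replicate tests, limit read from the data, passing the limit was not always enough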;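 further: agonist challenge used bursicon conditioned medium at about half maximal strength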
Mdm2-MdmX conf: Mdm2-MdmX complex disruptors, retested hits, confirmation, luminescence, single concentration; shares compounds with Mdm2-MdmX inh; Mdm2-MdmX binding, luminescent assay; inhibition, % at 8 µM; hit rate 55% among 10,000; AID 489028, 2010; in the data active means inhibition above about 40%
Full FLuc ctr: full-length luciferase signal inhibition, confirmation, counter-screen for Mdm2/MdmX interaction inhibitor project, cell-based, single concentration, SaOS-2. AID 504607, 2011. SaOS-2 full-length luciferase counterscreen, luminescence. shares compounds with Mdm2-MdmX inh. hit rate 77% among 6,200. inhibition, % at 8 µM;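 active means mean inhibition at 8 µM reaching about 37%, which flags the compound as non-specific, limit read from the data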;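 further: p53-null SaOS-2 cells with luciferase driven by a doxycycline-inducible promoter; compound on cells about two nights before reading with doxycycline added after day one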
Hits are given with their value; – = inactive; · = no result given. Sampled rows, rich in hits. Any-hit rate of the full collection: about 3.6%.

SMILES	Peg3 promoter	KKLEB cytotox	CF NFkB block	HSP90 inh	Mdm2-MdmX inh	LGR2 inh	Mdm2-MdmX conf	others
CN(C)C=Nc1ncc2c3ccccc3n(CCN(C)C)c2c1C#N	–	–	–	–	60.3	·	61.5	Full FLuc ctr=–
CCOC(=O)c1c(CCl)nc2ccccc2c1-c1ccccc1	–	–	–	–	–	–	·
O=C(C[C@H]1C[C@@H]2c3cc(NC(=O)NC4CCCC4)ccc3O[C@@H]2[C@@H](CO)O1)NCc1ccncc1	·	·	·	·	·	–	·
C[C@@H]1CCCCO[C@@H](CN(C)C(=O)CCCN(C)C)[C@H](C)CN([C@@H](C)CO)C(=O)c2cc(NS(=O)(=O)c3ccc(Cl)cc3)ccc2O1	·	·	·	·	·	–	·
N#CC1=C(N)NC(SCc2ccccc2)=C(C#N)C12CCCCC2	–	–	–	–	64	·	61	Full FLuc ctr=72
CCOC(=O)CSC1=C(C#N)C(c2ccc(C)s2)CC(=O)N1 (stereo not drawn)	–	–	–	–	61.3	–	62.0	Full FLuc ctr=66.7
CCC(=O)N1CC2(C1)CN(C(=O)Nc1ccccc1F)[C@@H](CO)c1c2c2ccc(OC)cc2n1C	·	·	·	·	·	–	·
O=C(/C=C/c1ccco1)NC(=S)Nc1ccc(O)c(-c2nc3ccccc3s2)c1	–	–	–	–	77	–	–	Full FLuc ctr=72
Cc1ccccc1S(=O)(=O)N1CC(=O)N2[C@H](C1)[C@H](c1ccc(C#CCC3CCCC3)cc1)[C@@H]2CO	·	·	·	·	·	–	·
COc1ccccc1NC(=O)Cn1nnc(-c2ccccc2NC(=O)c2cnccn2)n1	–	–	–	–	52.0	–	–
CSc1c(CC(=O)Nc2ccccc2C(F)(F)F)n(Cc2ccccc2)c2ccccc12	–	–	–	–	74.5	–	–	Full FLuc ctr=107.0
Cc1cc2c(cc1C)N(Cc1ccc(Cl)cc1)C1=NCCCN12	57.0	–	–	·	55.9	–	–	Full FLuc ctr=90.1
CC(=O)c1c(C)[nH]c(C(=O)Nc2cc(S(=O)(=O)N3CCCCC3)ccc2C)c1C	–	–	–	·	–	–	·
C/C(=N\Nc1ccc([N+](=O)[O-])cc1[N+](=O)[O-])c1cccnc1	–	–	–	–	–	–	·
Cc1ccnc(NC(=S)N2CCN(c3cccc(C(F)(F)F)c3)CC2)c1	–	–	–	–	75.3	–	77.3	Full FLuc ctr=45.7
O=C(C[C@@H]1C[C@H]2c3cc(NS(=O)(=O)c4ccc(F)cc4)ccc3O[C@H]2[C@@H](CO)O1)NC1CCCC1	·	·	·	·	·	–	·
COc1ccc2c3c([nH]c2c1)[C@H](CO)N(C(=O)CN1CCOCC1)CC31CCN(C)CC1	·	·	·	·	·	–	·
Cc1ccc(NC(=O)CC2S/C(=N/N=C/C=C/c3ccccc3)NC2=O)cc1Cl (stereo not drawn)	–	–	–	–	54	–	–
O=C(NCCN1CCOCC1)c1ccc2c(c1)N(Cc1ccccc1F)C(=O)c1ccccc1S2	–	–	–	–	–	–	·
Cn1nnnc1SCC(=O)N1CCN(S(=O)(=O)c2ccc(Cl)cc2)CC1	–	–	–	–	69.6	–	–
O=C(NCCCN1CCOCC1)/C(=C/c1ccc(-c2cccc([N+](=O)[O-])c2)o1)NC(=O)c1ccccc1	–	–	–	·	·	–	·
Cc1ccc(-c2cnc3cc(C)nn3c2)cc1	–	–	–	–	–	–	·
N=c1c2c(-c3ccccc3)c(-c3ccccc3)n(Cc3ccco3)c2ncn1Cc1ccccc1	–	–	–	–	100.4	–	62.0	Full FLuc ctr=–
CN(C)C(=O)[C@@H]1[C@@H](CO)[C@@H]2Cn3c(ccc(-c4ccccc4F)c3=O)[C@H]1N2C(=O)c1cccnc1	·	·	·	·	·	–	·
Cc1ccnc(NC(=O)CCCc2c[nH]c3ccccc23)c1	–	–	–	–	67.8	–	–
SMILES	Peg3 promoter	KKLEB cytotox	CF NFkB block	HSP90 inh	Mdm2-MdmX inh	LGR2 inh	Mdm2-MdmX conf	others
CN1C(C(=O)Nc2ccc(OC(F)(F)F)cc2)=CC(c2cccs2)=NS1(=O)=O	–	–	–	–	58	–	–	Full FLuc ctr=48
CCc1ccc(S(=O)(=O)/N=C2\C=CC(=O)c3ccccc32)cc1	·	·	·	–	–	·	·
CCCNC(=O)N(C)C[C@@H]1Oc2cc(-c3ccc(C)cc3)ccc2S(=O)(=O)N([C@H](C)CO)C[C@@H]1C	·	·	·	·	·	–	·
CCOc1cc(CNc2ccc3c(c2)OCCO3)cc(Br)c1OCC	–	–	–	16.3	73.3	·	69.5	Full FLuc ctr=61.8
Clc1ccc(NNc2ccnc3cc(Cl)ccc23)cc1	–	–	–	–	–	·	·
CCC(=O)Nc1ccc2c(c1)C(=O)N(C)[C@H]1CC[C@@H](CC(=O)NCCCN(C)C)O[C@H]1CO2	·	·	·	·	·	–	·
COc1ccc(-c2c(C#Cc3ccc(N(C)C)cc3)c3ccccc3n2C)cc1	–	–	–	·	52.5	·	–
COc1ccc(-c2ncncc2-c2csc(C)n2)c(O)c1OC	–	–	–	–	–	·	·
O=C(CCl)c1cc2c3c(c1)CC(=O)N3CCC2	81.0	–	–	–	77.0	–	55.8	Full FLuc ctr=–
COc1ccc(C(NC(=O)c2c(F)c(F)c(F)c(F)c2F)c2ccccc2)cc1 (stereo not drawn)	93.1	–	–	–	77.4	67.1	–
O=C(CCCC(=O)Nc1cccc(Br)c1)N/N=C/c1cc([N+](=O)[O-])ccc1O	–	–	–	–	74	–	–
Cc1ccn2c(=O)c(C(=O)NC3CCCCC3C)c(O)nc2c1 (stereo not drawn)	–	–	–	·	67	–	67	Full FLuc ctr=68
COc1cc([N+](=O)[O-])cc(/C=N/NC(=O)Cn2nccc2C)c1O	–	–	–	–	–	–	·
Nc1c(Cl)cc(-c2csc(N3CCCC3c3nc4cc(Cl)c(N5CCCCC5)cc4n3CCCO)n2)cc1Cl (stereo not drawn)	–	–	–	·	84.9	·	–
